Measured values as given in PubChem BioAssay (Tox21).
Several values for one entry are separate records, joined by “and”; a condition that tells them apart may be missing. Equal entries are not always repeated. Records with an inconclusive call do not appear. Activity calls are given as the source filed them. Unless noted, calls follow the shape of the dose curve; as a rule, active = well fitted curve in the direction sought with a large enough effect in the repeat runs; inconclusive = weak or mixed curves; inactive = no such curve, though single readings can be large; an effect the other way counts as inactive or inconclusive.

Experiments:
[1] = molecular target: Androgen receptor (Homo sapiens) (UniProt P10275); experiment: qHTS assay to identify small molecule antagonists of the androgen receptor (AR) signaling pathway using the MDA cell line in the presence of 0.5 nM R1881 (AID 1259243); also: nearly all actives have a fitted effect of over 50% in size; also: potency is read from the fitted curve at half-maximal effect
In short: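 Luminescence from an AR/GR-responsive MMTV-luciferase construct in MDA-kb2 breast carcinoma cells, read 30 min after ONE-Glo, following 16 hr co-treatment with compounds and 0.5 nM R1881.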

[2] = molecular target: Estrogen receptor (Homo sapiens) (UniProt P03372); experiment: qHTS assay to identify small molecule antagonists of the estrogen receptor alpha (ER-alpha) signaling pathway using the BG1 cell line in the presence of 0.1 nM 17-beta-estradiol (AID 1259244); also: nearly all actives have a fitted effect of over 50% in size; also: potency is read from the fitted curve at half-maximal effect
In short: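 Luciferase signal from VM7Luc4E2 ERE-reporter cells, co-dosed with test compound and 0.1 nM final 17beta-estradiol for 22 h, read with ONE-Glo.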

[3] = qHTS assay to identify small molecule HDAC inhibitors (AID 1259364);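 also: wild-type HCT-116 cells with endogenous class I/II HDAC activity; top concentration of the series differs between compounds; nearly all actives have a fitted effect of over 45% in size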
In short: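 HCT-116 wt cells, 1,500/well, overnight attach. Compounds (DMSO) 2 h, 37 °C. HDAC-Glo I/II, 30 min RT. Luminescence.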

[4] = qHTS assay to identify small molecule HDAC inhibitors - cell viability counter screen (AID 1259365); also: series mostly up to about 92 µM; nearly all actives have a fitted effect of over 50% in size
In short: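 CellTiter-Glo luminescence (30 min, room temperature) reported viability after a 2 h compound exposure at 37 C. Cells: wild-type HCT-116, 1,500 per well, seeded the night before.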

[5] = qHTS assay to identify small molecule antagonists of the sonic hedgehog signaling (Shh) pathway - cell viability counter screen (AID 1259367); also: nearly all actives have a fitted effect of over 55% in size; also: potency is read from the fitted curve at half-maximal effect
In short: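 Fluorescence read-out (CellTiter-Fluor, 1 hr at 37C) taken after 23 hr compound treatment of 3T3 Gli1-Luc cells stimulated with conditioned medium. Cells were seeded at 2,000 per well and pre-incubated 4 hr.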

[6] = qHTS assay to identify small molecule agonists of the sonic hedgehog signaling (Shh) pathway (AID 1259368; calls by dose curve;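 also: NIH/3T3-derived 3T3Gli1-Luc cells carrying a stable Gli1-driven firefly luciferase reporter; series mostly up to about 92 µM; nearly all actives have a fitted effect of over 15% in size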)
In short: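 Following a 24 hr incubation with DMSO-dissolved compounds at 37 C, 5% CO2, Gli1-Luc NIH/3T3-derived cells received luciferase reagent for 30 min at room temperature prior to luminescence measurement.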

[7] = qHTS assay to identify small molecule antagonists of the sonic hedgehog signaling (Shh) pathway (AID 1259369; calls by dose curve; also: nearly all actives have a fitted effect of over 45% in size; also: potency is read from the fitted curve at half-maximal effect)
In short: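 Read-out is luminescence from a firefly luciferase gene controlled by the Gli1 response element, in 3T3Gli1-Luc cells pre-incubated 4hr then exposed to compounds and conditioned medium for 24hr.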

[8] = qHTS assay to identify small molecule agonists of the androgen receptor (AR) signaling pathway in the presence of an antagonist - cell viability counter screen (AID 1259379); also: nearly all actives have a fitted effect of over 25% in size; also: potency is read from the fitted curve at half-maximal effect
In short: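 Each compound was tested at 15 concentrations on MDA-kb2 cells in the presence of 3.0uM nilutamide. Viability was measured by CellTiter-Fluor fluorescence after a 16 hr incubation at 37C in a CO2-free atmosphere.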

[9] = qHTS assay to identify small molecule agonists of the estrogen receptor beta (ER-beta) signaling pathway - cell viability counter screen (AID 1259380); also: nearly all actives have a fitted effect of over 30% in size; also: potency is read from the fitted curve at half-maximal effect
In short: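 Compounds dissolved in DMSO were pin-transferred onto ER-beta-UAS-bla HEK293T cells that had settled 6 hr, and exposure ran 16 hr at 37C. Following the reporter read, CellTiter-Glo luminescence after 30 min at room temperature indicated cytotoxicity.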

[10] = molecular target: Androgen receptor (Homo sapiens) (UniProt P10275); experiment: qHTS assay to identify small molecule agonists of the androgen receptor (AR) signaling pathway in the presence of an antagonist (AID 1259381; calls by dose curve; also: nearly all actives have a fitted effect of over 15% in size; also: potency is read from the fitted curve at half-maximal effect)
In short: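 Plated MDA-kb2 cells (3,000/well) were pre-incubated 5hr, given nilutamide (3.0uM final) or buffer, then dosed with compounds in DMSO at 15 concentrations. Luciferase activity was quantified by luminescence after 16hr at 37C.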

[11] = qHTS assay to identify small molecule antagonists of the estrogen receptor beta (ER-beta) signaling pathway - cell viability counter screen (AID 1259382); also: nearly all actives have a fitted effect of over 55% in size; also: potency is read from the fitted curve at half-maximal effect
In short: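 CellTiter-Glo ATP luminescence measured after the LiveBLAzer read in the same wells; ER-beta-UAS-bla HEK293T cells, 16 hr compound treatment with 1nM 17-beta-estradiol agonist at 37C, 5% CO2.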

[12] = molecular target: Estrogen receptor (Homo sapiens) (UniProt P03372); experiment: qHTS assay to identify small molecule agonists of the estrogen receptor alpha (ER-alpha) signaling pathway in the presence of an antagonist (AID 1259383; calls by dose curve; also: top concentration of the series differs between compounds; nearly all actives have a fitted effect of over 15% in size)
In short: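 Luminescent ERE-luciferase reporter, VM7Luc4E2 cells (endogenous ER-alpha); 10.0nM ICI-182,780 final; 15-point compound titration; 22hr at 37C; ONE-Glo, 30min RT.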

[13] = qHTS assay to identify small molecule agonists or antagonists of the thyroid stimulating hormone receptor (TSHR) signaling pathway - wild type cell line counter screen (AID 1259384; calls by dose curve)
In short: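 Wild-type Hek293 cells, 800/well, 18 h at 37C, then compound with Ro20-1724 for 30 min RT. cAMP by HTRF (cAMP-d2/anti-cAMP cryptate), 1 h RT, fluorescence read. 15 concentrations, triplicates.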

[14] = molecular target: Thyrotropin receptor (Homo sapiens) (UniProt P16473); experiment: qHTS assay to identify small molecule antagonists of the thyroid stimulating hormone receptor (TSHR) signaling pathway (AID 1259385; calls by dose curve; also: nearly all actives have a fitted effect of over 20% in size; also: potency is read from the fitted curve at half-maximal effect)
In short: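 TSHR-HEK293 cells (800/well) plated 18 h, then compounds with Ro20-1724 and TSH at 1.5 ng/mL final, 30 min at room temperature. cAMP quantified by HTRF (cAMP-d2/anti-cAMP-cryptate, 1 h); 15 concentrations in triplicate.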

[15] = qHTS assay to identify small molecule agonists of the estrogen receptor alpha (ER-alpha) signaling pathway in the presence of an antagonist - cell viability counter screen (AID 1259386);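 also: series mostly up to about 92 µM; cells exposed to compounds for 22 h at 37 °C before the viability read; nearly all actives have a fitted effect of over 30% in size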
In short: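 Using estrogen-depleted VM7Luc4E2 cells, the 15-concentration compound series was applied together with 10.0nM ICI-182,780 and incubated 22hr at 37C/5% CO2. Cell viability was then scored by CellTiter-Fluor.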

[16] = molecular target: Progesterone receptor (Homo sapiens) (UniProt P06401); experiment: qHTS assay to identify small molecule agonists of the progesterone receptor (PR) signaling pathway (AID 1346784; calls by dose curve; also: nearly all actives have a fitted effect of over 30% in size)
In short: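 Agonist qHTS: compounds pinned onto 3,000 PR-UAS-bla HEK 293T cells per well in charcoal-stripped serum medium, 16hr at 37C, then beta-lactamase activity measured by LiveBLAzer FRET fluorescence after 2 hours at room temperature.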

[17] = qHTS assay to identify small molecule agonists of the sonic hedgehog signaling (Shh) pathway - cell viability counter screen (AID 1259366); also: nearly all actives have a fitted effect of over 50% in size; also: potency is read from the fitted curve at half-maximal effect
In short: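 Cytotoxicity counter screen: CellTiter-Fluor reagent added after 23 h compound exposure, then 1 h at 37C and fluorescence read. Cells were 3T3 Gli1-Luc, seeded 2,000 per well and dosed 4 h post-plating.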

[18] = molecular target: Estrogen receptor beta (Homo sapiens) (UniProt Q92731); experiment: qHTS assay to identify small molecule antagonists of the estrogen receptor beta (ER-beta) signaling pathway (AID 1259378; active = well fitted inhibition curve with a large enough effect in the signal ratio in the repeat runs, not every such curve was filed as active; the % refers to the signal ratio; also: potency is read from the fitted curve at half-maximal effect)
In short: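 ER-beta-UAS-bla HEK293T cells in 2% charcoal-stripped FBS medium treated with compound plus 1nM final 17-beta-estradiol for 16 hr at 37C. Beta-lactamase reporter read by FRET substrate fluorescence after 2 hours at room temperature.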

[19] = qHTS assay to identify small molecule phospholipidosis (PLD) inducers (AID 1259344; active = well fitted curve in the direction sought with a large enough effect; an effect the other way counts as inactive or inconclusive; also: potency is read from the fitted curve at half-maximal effect)
In short: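 Read-out is LipidTOX Red fluorescence (ex 595/em 615) imaged in HepG2 cells after 24 h compound exposure at 37 C, with Hoechst nuclear counterstain (ex 352/em 461) allowing per-cell normalisation.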

[20] = molecular target: Estrogen receptor beta (Homo sapiens) (UniProt Q92731); experiment: qHTS assay to identify small molecule agonists of the estrogen receptor beta (ER-beta) signaling pathway (AID 1259377; active = well fitted activation curve with a large enough effect in the signal ratio in the repeat runs, not every such curve was filed as active; the % refers to the signal ratio)
In short: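 Ratiometric beta-lactamase FRET read-out came after 2 h substrate loading at room temperature. It followed 16 h compound treatment at 37C of GripTite HEK293T cells carrying a UAS-bla reporter, plated in 2% charcoal-stripped FBS medium.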

Measured: Potency

Androgen receptor (Homo sapiens), sequence (P10275 whole entry, looked up): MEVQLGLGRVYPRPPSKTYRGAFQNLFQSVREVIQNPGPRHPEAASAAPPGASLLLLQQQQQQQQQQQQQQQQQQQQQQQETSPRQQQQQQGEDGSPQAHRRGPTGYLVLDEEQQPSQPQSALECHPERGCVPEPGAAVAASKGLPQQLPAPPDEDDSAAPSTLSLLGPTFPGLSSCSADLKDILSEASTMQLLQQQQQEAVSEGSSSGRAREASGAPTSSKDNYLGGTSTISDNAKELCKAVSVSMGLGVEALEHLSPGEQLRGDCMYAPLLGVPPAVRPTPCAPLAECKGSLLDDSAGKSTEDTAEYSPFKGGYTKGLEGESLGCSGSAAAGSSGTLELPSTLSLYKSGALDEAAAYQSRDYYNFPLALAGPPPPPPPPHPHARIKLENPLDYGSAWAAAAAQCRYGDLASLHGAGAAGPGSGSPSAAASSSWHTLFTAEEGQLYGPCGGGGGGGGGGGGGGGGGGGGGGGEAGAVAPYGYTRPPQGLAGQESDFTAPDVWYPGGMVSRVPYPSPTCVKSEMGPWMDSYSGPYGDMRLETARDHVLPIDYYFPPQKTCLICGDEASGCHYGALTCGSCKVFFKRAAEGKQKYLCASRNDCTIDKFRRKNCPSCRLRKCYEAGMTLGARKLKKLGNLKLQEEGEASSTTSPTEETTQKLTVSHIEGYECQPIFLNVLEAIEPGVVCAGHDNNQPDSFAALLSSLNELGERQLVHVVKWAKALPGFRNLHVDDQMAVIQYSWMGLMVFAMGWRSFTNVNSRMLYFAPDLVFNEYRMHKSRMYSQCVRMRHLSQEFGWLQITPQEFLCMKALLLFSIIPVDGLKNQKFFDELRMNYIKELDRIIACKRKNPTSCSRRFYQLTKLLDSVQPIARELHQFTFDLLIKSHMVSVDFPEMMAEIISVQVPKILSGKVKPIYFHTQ
Estrogen receptor beta (Homo sapiens), sequence (Q92731 whole entry, looked up): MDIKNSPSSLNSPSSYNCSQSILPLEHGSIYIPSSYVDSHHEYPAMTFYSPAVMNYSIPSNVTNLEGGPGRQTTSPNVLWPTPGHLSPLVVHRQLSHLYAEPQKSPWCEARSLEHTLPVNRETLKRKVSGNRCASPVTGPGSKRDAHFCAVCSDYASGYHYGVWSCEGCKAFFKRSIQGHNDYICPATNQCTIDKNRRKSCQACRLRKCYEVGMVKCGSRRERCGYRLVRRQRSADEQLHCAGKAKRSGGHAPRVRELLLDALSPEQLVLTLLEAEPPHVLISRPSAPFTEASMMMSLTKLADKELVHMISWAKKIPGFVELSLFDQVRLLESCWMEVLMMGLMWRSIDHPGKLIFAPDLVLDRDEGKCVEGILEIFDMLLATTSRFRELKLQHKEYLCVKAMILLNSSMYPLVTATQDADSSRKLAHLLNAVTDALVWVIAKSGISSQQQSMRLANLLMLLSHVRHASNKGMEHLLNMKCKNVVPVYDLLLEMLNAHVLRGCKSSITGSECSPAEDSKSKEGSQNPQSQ
Progesterone receptor (Homo sapiens), sequence (P06401 whole entry, looked up): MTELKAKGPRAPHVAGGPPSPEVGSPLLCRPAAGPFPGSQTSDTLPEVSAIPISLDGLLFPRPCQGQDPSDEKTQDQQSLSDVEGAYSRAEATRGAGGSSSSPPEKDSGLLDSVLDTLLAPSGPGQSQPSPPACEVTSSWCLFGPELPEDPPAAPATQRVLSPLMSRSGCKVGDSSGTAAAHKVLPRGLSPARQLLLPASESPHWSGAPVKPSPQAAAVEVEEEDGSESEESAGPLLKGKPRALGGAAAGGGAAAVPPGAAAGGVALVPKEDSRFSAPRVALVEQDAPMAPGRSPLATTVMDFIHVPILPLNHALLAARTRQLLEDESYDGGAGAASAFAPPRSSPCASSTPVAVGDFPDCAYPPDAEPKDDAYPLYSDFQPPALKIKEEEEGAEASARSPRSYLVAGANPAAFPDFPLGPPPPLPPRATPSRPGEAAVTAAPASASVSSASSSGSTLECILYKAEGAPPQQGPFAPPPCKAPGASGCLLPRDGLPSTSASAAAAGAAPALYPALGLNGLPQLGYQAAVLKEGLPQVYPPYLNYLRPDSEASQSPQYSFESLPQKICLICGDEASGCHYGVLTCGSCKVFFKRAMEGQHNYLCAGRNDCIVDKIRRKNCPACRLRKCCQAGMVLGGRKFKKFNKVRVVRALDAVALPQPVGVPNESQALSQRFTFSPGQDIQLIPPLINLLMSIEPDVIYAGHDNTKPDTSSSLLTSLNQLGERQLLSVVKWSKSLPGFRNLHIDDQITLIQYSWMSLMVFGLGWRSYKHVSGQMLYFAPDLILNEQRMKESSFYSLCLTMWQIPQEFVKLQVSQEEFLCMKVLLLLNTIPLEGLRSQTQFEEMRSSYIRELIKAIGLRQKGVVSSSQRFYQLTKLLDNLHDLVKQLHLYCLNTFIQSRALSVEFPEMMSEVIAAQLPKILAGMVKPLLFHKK
Estrogen receptor (Homo sapiens), sequence (P03372 whole entry, looked up): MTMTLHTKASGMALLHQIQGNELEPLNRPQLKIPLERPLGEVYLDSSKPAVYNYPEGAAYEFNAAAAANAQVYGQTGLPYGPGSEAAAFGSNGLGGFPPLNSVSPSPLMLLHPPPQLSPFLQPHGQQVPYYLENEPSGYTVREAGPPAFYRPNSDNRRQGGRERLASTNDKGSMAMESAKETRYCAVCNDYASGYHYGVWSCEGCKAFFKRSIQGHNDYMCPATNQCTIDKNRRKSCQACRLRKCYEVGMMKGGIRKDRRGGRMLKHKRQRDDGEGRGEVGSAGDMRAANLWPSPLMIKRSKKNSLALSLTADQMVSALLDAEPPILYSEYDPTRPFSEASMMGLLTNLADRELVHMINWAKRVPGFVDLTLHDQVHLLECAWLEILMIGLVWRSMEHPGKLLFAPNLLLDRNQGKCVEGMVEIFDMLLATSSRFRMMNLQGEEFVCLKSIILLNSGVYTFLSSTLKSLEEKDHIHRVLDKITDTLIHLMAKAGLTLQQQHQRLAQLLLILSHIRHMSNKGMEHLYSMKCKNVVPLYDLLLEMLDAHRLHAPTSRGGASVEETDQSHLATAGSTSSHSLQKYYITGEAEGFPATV
Thyrotropin receptor (Homo sapiens), sequence (P16473 whole entry, looked up): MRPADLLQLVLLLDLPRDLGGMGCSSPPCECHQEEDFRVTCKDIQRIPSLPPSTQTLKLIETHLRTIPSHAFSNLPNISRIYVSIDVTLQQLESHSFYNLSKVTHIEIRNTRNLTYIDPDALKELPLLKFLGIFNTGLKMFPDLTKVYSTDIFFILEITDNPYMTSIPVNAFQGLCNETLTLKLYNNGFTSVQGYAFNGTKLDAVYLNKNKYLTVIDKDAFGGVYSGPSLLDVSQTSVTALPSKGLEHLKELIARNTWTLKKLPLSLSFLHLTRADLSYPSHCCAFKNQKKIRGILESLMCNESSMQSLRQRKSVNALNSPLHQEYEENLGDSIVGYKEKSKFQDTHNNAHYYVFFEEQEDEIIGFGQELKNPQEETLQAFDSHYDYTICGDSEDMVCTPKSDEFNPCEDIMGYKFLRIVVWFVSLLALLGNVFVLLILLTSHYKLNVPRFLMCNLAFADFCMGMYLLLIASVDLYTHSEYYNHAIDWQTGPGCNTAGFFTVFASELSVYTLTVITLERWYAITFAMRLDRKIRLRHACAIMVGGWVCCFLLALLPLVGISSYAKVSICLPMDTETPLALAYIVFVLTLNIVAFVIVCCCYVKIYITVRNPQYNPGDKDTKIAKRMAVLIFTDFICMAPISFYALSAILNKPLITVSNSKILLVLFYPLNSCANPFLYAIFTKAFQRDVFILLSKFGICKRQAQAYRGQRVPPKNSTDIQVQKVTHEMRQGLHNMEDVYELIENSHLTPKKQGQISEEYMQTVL

CCCCN(C)C
not listed: [17] | [18] | [19] | [20]
inactive: all other assays above

Clc1cccnc1
not listed: [8] | [10] | [18] | [19] | [20]
inactive: all other assays above

CO[Si](CCCNCCNCCN)(OC)OC
not listed: [10] | [18] | [19] | [20]
inactive: all other assays above

Oc1cc2ccccc2cc1O
active: [1] 30.6 µM
not listed: [7] | [9] | [10] | [16] | [18] | [19] | [20]
inactive: all other assays above

Cn1cccc1
not listed: [8] | [10] | [18] | [19] | [20]
inactive: all other assays above

Oc1ccc(-c2ccccc2)c(Cl)c1
active: [1] 1.93 µM | [18] 21.7 µM | [9] 27.3 µM
not listed: [5] | [8] | [10] | [17] | [19] | [20]
inactive: all other assays above

CO[Si](CCC1CCC2OC2C1)(OC)OC (configuration not stated)
not listed: [13] | [18] | [19] | [20]
inactive: all other assays above

C=C1C(C)(C)[C@@]2(Cl)C(Cl)[C@]1(Cl)C(Cl)(Cl)C2(Cl)Cl (some centres not stated)
active: [1] 60 µM | [7] 21.3 µM | [18] 30.1 µM | [9] 60 µM
inactive: [2] | [3] | [4] | [5] | [6] | [10] | [12] | [13] | [14]

OCCCCl
not listed: [13] | [16] | [18] | [19] | [20]
inactive: all other assays above

CC(NCCC(c1ccccc1)c1ccccc1)c1ccccc1 (configuration not stated)
inactive: [3] | [4] | [6] | [10] | [12] | [13]
active: [1] 21.1 µM | [7] 26.6 µM | [18] 26.6 µM | [8] 23.7 µM | [9] 18.8 µM | [11] 18.8 µM | [14] 29.8 µM

CCCN(CCc1cccs1)[C@H]1CCc2c(O)cccc2C1
active: [1] 26.6 µM
not listed: [2] | [7] | [9] | [13] | [18] | [20]
inactive: all other assays above

C[C@H]1O[C@@H](O[C@H]2[C@@H](O)C[C@H](O[C@H]3[C@@H](O)C[C@H](O[C@H]4CC[C@@]5(C)[C@H](CC[C@@H]6[C@@H]5C[C@@H](O)[C@]5(C)[C@@H](C7=CC(=O)OC7)CC[C@]65O)C4)O[C@@H]3C)O[C@@H]2C)C[C@H](O)[C@@H]1O
active: [19] 11.2 µM | [9] 86.4 nM and 95.8 nM | [10] 0.172 µM | [11] 61.2 nM and 76.1 nM
inactive: [1] | [3] | [4] | [5] | [6] | [8] | [15]

CCCCOCC
not listed: [2] | [12] | [19]
inactive: all other assays above

c1cc(OCC2CO2)cc(OCC2CO2)c1 (configuration not stated)
active: [1] 48.2 µM | [2] 48.2 µM | [17] 21.5 µM | [5] 60.6 µM | [7] 19.2 µM
not listed: [3] | [15] | [16] | [18] | [19] | [20]
inactive: all other assays above
